The values below come from PubChem BioAssay (NCI).

This is part of a sample that, as a whole, favours compounds with a hit. Of some 83,000 tested, about 20% had one in any assay.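 Percent growth is the endpoint: 0 to 100 indicates growth inhibition (40 means 60% inhibition), 0 means no net growth, and negative values indicate cell death.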 Values without a mark were called inactive. Calls of active or inactive are those of the source. The calls were made as follows: active = growth percent below 10; inactive = the rest.

Some test systems named below: SR leukemia; RPMI-8226 leukemia; OVCAR-8 ovarian; OVCAR-5 ovarian; OVCAR-4 ovarian; SK-OV-3 ovarian; IGROV1 ovarian; OVCAR-3 ovarian; HS 578T breast; NCI/ADR-RES ovarian; T-47D breast; BT-549 breast; MDA-MB-435 melanoma; SW-620 colon; MCF7 breast; HCT-116 colon; HCC-2998 colon; KM12 colon; MDA-MB-468 breast.
Assay in all cases: NCI-60 one-dose screen, 48 h (100 = growth as untreated, 0 = no growth, -100 = all killed)
Holding throughout (conditions): 10 µM unless noted

Take `C=C1CCC2C3(C)COC(c4cc(F)cc(F)c4)OC3CCC2(C)C1CC(O)C1=CCOC1=O` (stereo unspecified): the growth with SR leukemia was 28.6%; with RPMI-8226 leukemia it was 11%; with OVCAR-8 ovarian it was 16.2%; in the assay with OVCAR-5 ovarian, 87%; in the assay on OVCAR-4 ovarian, 53.1%; in the assay on SK-OV-3 ovarian, 102%. The growth is 60.1% in the assay on IGROV1 ovarian; 61.4% in the assay on OVCAR-3 ovarian; 70.4% in the assay on HS 578T breast; 14.5% in the assay on NCI/ADR-RES ovarian; 40.5% in the assay with T-47D breast; -12.9% (active) with BT-549 breast. Also, the growth in the assay with MDA-MB-435 melanoma was 60%; in the assay on SW-620 colon, -44.2% (active); in the assay with MCF7 breast, 15.3%; in the assay with HCT-116 colon, -33.8% (active); in the assay with HCC-2998 colon, 45.8%; in the assay with KM12 colon it was 60.5%. In addition, in the assay with MDA-MB-468 breast, the growth was 70.7%.
With `CC(C)CSc1nc(NCCc2c[nH]c3ccccc23)c(C#N)c(-c2ccc(Cl)cc2)n1`, the growth in the assay on SR leukemia was 7.81% (active); in the assay on RPMI-8226 leukemia it was 36.3%; in the assay with OVCAR-8 ovarian it was 76.2%; with OVCAR-5 ovarian, 80.5%; with OVCAR-4 ovarian it was 78.3%; in the assay with SK-OV-3 ovarian, 81.7%. In addition, the growth in the assay on IGROV1 ovarian was 96.2%; in the assay on OVCAR-3 ovarian it was 76.4%; in the assay on HS 578T breast, 51.6%; with NCI/ADR-RES ovarian, 54.7%; in the assay with T-47D breast it was 31.7%; in the assay on BT-549 breast, 83.5%. Also, the growth in the assay with MDA-MB-435 melanoma is 72.5%; with SW-620 colon, 24.9%; in the assay on MCF7 breast, 16.4%; in the assay on HCT-116 colon it was 19.5%; in the assay with HCC-2998 colon, 52.3%; in the assay on KM12 colon, 35.1%. The growth in the assay with MDA-MB-468 breast is 53.9%.
Turning to `Cc1ccc(C(=O)CSc2nc3ccc(C)cc3c(=O)n2-c2ccc(F)cc2)cc1`, the growth was 99.7% with SR leukemia; 98.5% in the assay on RPMI-8226 leukemia; 31.3% in the assay on OVCAR-8 ovarian; 84.8% in the assay on OVCAR-5 ovarian; 28.6% with OVCAR-4 ovarian; 54.9% in the assay with SK-OV-3 ovarian. Besides, the growth was 80.5% with IGROV1 ovarian; 89.5% in the assay on OVCAR-3 ovarian; -8.71% (active) with HS 578T breast; 40.6% in the assay with NCI/ADR-RES ovarian; 52.5% in the assay on T-47D breast; 73.9% in the assay with BT-549 breast. Further, the growth in the assay on MDA-MB-435 melanoma was 89.6%; in the assay on SW-620 colon it was 89%; in the assay on MCF7 breast, 78.1%; in the assay with HCT-116 colon, 18.8%; in the assay with HCC-2998 colon it was 83.5%; with KM12 colon it was 93.7%. Besides, the growth in the assay with MDA-MB-468 breast was 67.2%.
Consider `COc1ccc(-c2nc3cc(C)ccc3n2CC(=O)N=Nc2c(O)[nH]c3ccc(OC)cc23)cc1`, for which the growth is -21.1% (active) in the assay with SR leukemia; -14.7% (active) in the assay on RPMI-8226 leukemia; -68.8% (active) with OVCAR-8 ovarian; -48.2% (active) with OVCAR-5 ovarian; -58.1% (active) in the assay with OVCAR-4 ovarian; -17.7% (active) in the assay on SK-OV-3 ovarian. The growth was -17.3% (active) in the assay with IGROV1 ovarian; -71.8% (active) with OVCAR-3 ovarian; -23.4% (active) with HS 578T breast; -56.1% (active) with NCI/ADR-RES ovarian; -60% (active) in the assay on T-47D breast; -85.4% (active) in the assay on BT-549 breast. For the same compound, the growth with MDA-MB-435 melanoma was -67.8% (active); in the assay with SW-620 colon it was -48.2% (active); in the assay on MCF7 breast, -50.3% (active); with HCT-116 colon it was -97.4% (active); in the assay with HCC-2998 colon, -67.9% (active); in the assay on KM12 colon, -79.5% (active). In addition, in the assay on MDA-MB-468 breast, the growth was -77.1% (active).
Turning to `O=c1cc(-c2ccccc2)oc2cc(OCCCC[P+](c3ccccc3)(c3ccccc3)c3ccccc3)cc(O)c12`, the growth is -39.8% (active) with SR leukemia; -66.7% (active) in the assay on RPMI-8226 leukemia; -61.1% (active) in the assay with OVCAR-8 ovarian; -97.7% (active) in the assay with OVCAR-5 ovarian; -69.1% (active) with OVCAR-4 ovarian; -83.4% (active) in the assay with SK-OV-3 ovarian. Besides, the growth with IGROV1 ovarian is -75.7% (active); with OVCAR-3 ovarian it was -94% (active); in the assay on HS 578T breast it was -35.2% (active); in the assay with NCI/ADR-RES ovarian, -68.3% (active); in the assay with T-47D breast it was -62.5% (active); in the assay with BT-549 breast it was -83% (active). In addition, the growth with MDA-MB-435 melanoma is -67.5% (active); with SW-620 colon it was -81.7% (active); with MCF7 breast, -79.1% (active); with HCT-116 colon, -58.1% (active); with HCC-2998 colon, -93.1% (active); in the assay with KM12 colon, -85.2% (active). Further, the growth in the assay with MDA-MB-468 breast is -84.9% (active).
Turning to `O=C(Nc1ccccc1)N1CCN(c2cc(-c3cn(-c4ccccc4)nc3-c3cccc(O)c3)ccn2)CC1`, the growth is 19.2% with SR leukemia; 32.5% with RPMI-8226 leukemia; 43.9% with OVCAR-8 ovarian; 106% in the assay on OVCAR-5 ovarian; 84.2% in the assay with OVCAR-4 ovarian; 98.1% in the assay with SK-OV-3 ovarian. For the same compound, the growth was 84% with IGROV1 ovarian; 98.2% with OVCAR-3 ovarian; 83.1% with HS 578T breast; 23.7% in the assay with NCI/ADR-RES ovarian; 13.1% in the assay on T-47D breast; 67.3% with BT-549 breast. The growth in the assay on MDA-MB-435 melanoma is 13.7%; with SW-620 colon, 87.5%; with MCF7 breast, 63.3%; with HCT-116 colon, 65.7%; in the assay on HCC-2998 colon, 81.8%; with KM12 colon, 39.5%. Moreover, the growth in the assay on MDA-MB-468 breast was 58.7%.
As for `Cc1occc1C(=O)NN1C(=O)/C(=C/C=C/c2ccc([N+](=O)[O-])o2)SC1=S`, the growth in the assay on SR leukemia was 5.76% (active); in the assay with RPMI-8226 leukemia it was -8.57% (active); in the assay on OVCAR-8 ovarian, -53.9% (active); in the assay on OVCAR-5 ovarian it was -93.3% (active); in the assay on OVCAR-4 ovarian it was -85% (active); with SK-OV-3 ovarian, 20.1%. Further, the growth in the assay on IGROV1 ovarian is -87.6% (active); in the assay with OVCAR-3 ovarian, -100% (active); with HS 578T breast, 19.4%; in the assay on NCI/ADR-RES ovarian, -6.81% (active); with T-47D breast, -15.9% (active); with BT-549 breast, -91% (active). Besides, the growth is -66.2% (active) in the assay with MDA-MB-435 melanoma; -43.2% (active) with SW-620 colon; -33% (active) with MCF7 breast; -73.2% (active) in the assay with HCT-116 colon; -75% (active) in the assay with HCC-2998 colon; -66.2% (active) in the assay with KM12 colon. Besides, the growth in the assay with MDA-MB-468 breast is -52.3% (active).
Take `O=C(Cn1c(/C=C/c2ccccc2)nc2ccccc2c1=O)Nc1ccc(Cl)cc1`: the growth was 87.6% in the assay on SR leukemia; 86.8% in the assay with RPMI-8226 leukemia; 58.3% with OVCAR-8 ovarian; 68.7% in the assay on OVCAR-5 ovarian; -22.4% (active) in the assay with OVCAR-4 ovarian; 40.2% in the assay with SK-OV-3 ovarian. Further, the growth was 67.7% in the assay on IGROV1 ovarian; 29.2% in the assay on OVCAR-3 ovarian; 37.8% with HS 578T breast; 66.6% in the assay with NCI/ADR-RES ovarian; -11.5% (active) in the assay on T-47D breast; 89% in the assay with BT-549 breast. Further, the growth in the assay on MDA-MB-435 melanoma was 85.2%; in the assay with SW-620 colon, 72.1%; in the assay with HCT-116 colon, 30.4%; in the assay with HCC-2998 colon it was 99.2%; with KM12 colon, 84.3%; in the assay with MDA-MB-468 breast it was 57.3%.
